“And” between values parts separate entries of the source, which are not always exact repeats. Equal values may be shown once. Records with an inconclusive call do not appear. Some compounds were tested as several samples or in several runs, with calls that do not always agree. The source made the active and inactive calls. Rule for the calls, unless noted: active = hit-call score of the fitted dose curve at least 0.9, where 1 is the maximum; inactive = score below 0.9.
Experiments:
[1] = target: human Vitamin D Receptor (VDR), VDR (gene 7421) (UniProt P11473); assay: ATG_VDR_TRANS: Attagene TRANS-FACTORIAL HepG2 Assay for human Vitamin D Receptor (VDR) (AID 2283022; active = hit-call score of the fitted dose curve at least 0.9, where 1 is the maximum)
Outline: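 Transactivation by an exogenous VDR-Gal4 chimera in transiently transfected HepG2 cells was measured as reporter transcript level 24 hours after chemical treatment. RT-PCR products were analysed by capillary electrophoresis and fitted in the positive direction relative to DMSO.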

[2] = read-out: Matrix Metallopeptidase 1 (MMP1), MMP1 (gene 4312); assay: BSK_BE3C_MMP1: BioMAP Diversity Plus: BE3C Assay for Matrix Metallopeptidase 1 (MMP1) Biomarker Activity (AID 2283024); details: primary human bronchial epithelial cells; actives raise or lower the signal
Outline: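 Dose cells, wait 24 h, run MMP1 ELISA; cells are human bronchial epithelial primaries. Both increases and decreases relative to DMSO counted.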

[3] = BSK_3C_Vis: BioMAP Diversity Plus: 3C Assay for Morphology Visualization (AID 2283025); details: primary human endothelial cells (HUVEC);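 note: fitted both ways so gain or loss versus DMSO counts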;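 for AC50: light microscopy image of cell morphology used as background control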
Outline: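 Endothelial cells from human umbilical vein were treated with test chemicals for 24 h and inspected by light microscopy for changes in cell conformation.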

[4] = read-out: Pselectin, SELP (gene 6403); assay: BSK_4H_Pselectin: BioMAP Diversity Plus: 4H Assay for Pselectin Biomarker Activity (AID 2283026); details: primary human endothelial cells (HUVEC); actives raise or lower the signal
Outline: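 Human vascular endothelium from umbilical vein; P-selectin measured by ELISA at 24 h post-dose, with cytotoxicity checked by sulforhodamine B total-protein staining in parallel cultures (0.1% SRB after 10% TCA fixation, read at 560 nm).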

[5] = BSK_4H_SRB: Viability Assessment in the BioMAP Diversity Plus: 4H Assay (AID 2283027); details: primary human endothelial cells (HUVEC);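 note: cells exposed to compound for 24 h before staining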;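 for AC50: curves fitted both ways versus DMSO so AC50 may be loss or gain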
Outline: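 Absorbance at 560 nm of SRB-stained total protein served as the viability read-out in confluent primary human umbilical vein endothelium 24 h after chemical treatment. Curves were fitted bidirectionally against DMSO as negative control.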

[6] = BSK_BE3C_SRB: Viability Assessment in the BioMAP Diversity Plus: BE3C Assay (AID 2283028); details: primary human bronchial epithelial cells;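 note: measured 24 h after chemical dosing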;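 for AC50: fitted both ways so AC50 may mark signal gain or loss versus DMSO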
Outline: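 Cytotoxicity read-out: SRB (0.1%) staining of TCA-fixed (10%) human lung bronchial epithelial cells, absorbance 560 nm, 24 h post-dosing. Curves fitted both directions relative to DMSO.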

[7] = read-out: Thrombomodulin, THBD (gene 7056); assay: BSK_3C_Thrombomodulin: BioMAP Diversity Plus: 3C Assay for Thrombomodulin Biomarker Activity (AID 2283029); details: primary human endothelial cells (HUVEC); actives raise or lower the signal
Outline: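 Thrombomodulin ELISA, human primary HUVEC, 24 h post-dose; data fitted in both directions relative to DMSO.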

[8] = read-out: Urokinase-type plasminogen activator receptor (uPAR), PLAUR (gene 5329); assay: BSK_4H_uPAR: BioMAP Diversity Plus: 4H Assay for Urokinase-type plasminogen activator receptor (uPAR) Biomarker Activity (AID 2283030); details: primary human endothelial cells (HUVEC); actives raise or lower the signal
Outline: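 uPAR level read by ELISA on HUVEC cultures (BioMAP 4H) 24 h post-dosing, analyzed for gain or loss relative to DMSO. Parallel SRB staining assessed overt cytotoxicity.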

[9] = read-out: Vascular endothelial growth factor receptor 2 (Homo sapiens) (UniProt P35968); assay: BSK_4H_VEGFRII: BioMAP Diversity Plus: 4H Assay for Vascular endothelial growth factor receptor 2 (VEGFR2) Biomarker Activity (AID 2283031); details: primary human endothelial cells (HUVEC); actives raise or lower the signal
Outline: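 Measured by ELISA after 24 h of compound treatment: VEGFR2 on primary human umbilical vein endothelial cells, fitted in both directions relative to DMSO. Parallel cultures received SRB staining (560 nm) for overt cytotoxicity.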

[10] = BSK_3C_SRB: Viability Assessment in the BioMAP Diversity Plus: 3C Assay (AID 2283023); details: primary human endothelial cells (HUVEC);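 note: fitted both ways against DMSO so a hit may be signal rise or drop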
Outline: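 Cytotoxicity readout in parallel HUVEC 3C cultures: after 24 h compound exposure, cells fixed with 10% TCA, stained with 0.1% SRB and read at 560 nm. Gain or loss relative to DMSO fitted.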

Measured: AC50

Sequence of human Vitamin D Receptor (VDR), VDR (gene 7421) (P11473 whole entry, looked up, the tested form may be a part): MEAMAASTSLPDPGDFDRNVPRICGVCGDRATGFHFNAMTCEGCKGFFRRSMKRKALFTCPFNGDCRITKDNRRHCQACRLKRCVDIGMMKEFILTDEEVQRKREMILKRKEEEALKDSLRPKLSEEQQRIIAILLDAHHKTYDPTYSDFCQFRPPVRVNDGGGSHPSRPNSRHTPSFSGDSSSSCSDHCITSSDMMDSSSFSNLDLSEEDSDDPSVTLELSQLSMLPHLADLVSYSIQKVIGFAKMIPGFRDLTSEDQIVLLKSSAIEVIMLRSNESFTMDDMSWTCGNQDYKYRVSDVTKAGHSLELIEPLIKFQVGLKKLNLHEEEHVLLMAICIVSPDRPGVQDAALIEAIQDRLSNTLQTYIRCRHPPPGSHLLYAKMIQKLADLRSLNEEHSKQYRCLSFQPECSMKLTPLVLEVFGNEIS

c1ccc2[nH]c(-c3cscn3)nc2c1
inactive: [1] | [2] | [3] | [4] | [5] | [6] | [7] | [8] | [9]

CCC(O)=C1C(=O)CC(C(=O)O)CC1=O (configuration not stated)
inactive: [3] | [4] | [5] | [6] | [7] | [8] | [9]

S=C([S-])NCCNC(=S)[S-].[Mn+2]
inactive: [10] | [6] | [7] | [8] | [9]
active: [3] 39 µM | [4] 27.8 µM

CCCCC(CC)COC(=O)c1ccccc1C(=O)O (configuration not stated)
inactive: [10] | [2] | [3] | [4] | [6] | [7] | [8]

CC(C)(c1ccc(O)cc1)c1ccc(O)cc1
active: [3] 39.6 µM and 20 µM | [6] 24 µM
inactive: [3] | [4] | [6] | [7] | [8]

CCNc1nc(N)nc(Cl)n1
inactive: [2] | [3] | [4] | [6] | [7] | [8]

CCCN(CCC)c1c([N+](=O)[O-])cc(C(F)(F)F)c(N)c1[N+](=O)[O-]
inactive: [2]
active: [10] 30.6 µM | [3] 16.3 µM | [4] 30.3 µM | [5] 31.5 µM | [6] 16.4 µM | [7] 2.15 µM | [8] 33.1 µM

CCN(Cc1c(F)cccc1Cl)c1c([N+](=O)[O-])cc(C(F)(F)F)cc1[N+](=O)[O-]
inactive: [4] | [7] | [8] | [9]
active: [10] 11.8 µM | [3] 13.7 µM | [5] 12.6 µM | [6] 8.78 µM

CCOC(=O)c1ccc(O)cc1
inactive: [1] | [3] | [4] | [6] | [7] | [8] | [9]

CSC(=O)c1cccc2nnsc12
inactive: [1] | [3] | [4] | [6] | [7] | [8]

CCCCC(CC)CN1C(=O)C2C3C=CC(C3)C2C1=O (configuration not stated)
inactive: [3] | [4] | [5] | [7] | [8]
active: [6] 17.3 µM

CC(=O)S[C@@H]1CC2=CC(=O)CC[C@]2(C)[C@H]2CC[C@@]3(C)[C@@H](CC[C@@]34CCC(=O)O4)[C@H]12
inactive: [1] | [3] | [6] | [7] | [8] | [9]

S=C(S)NCCNC(=S)S.[Mn+2].[S-]C([S-])=NCCN=C([S-])[S-].[Zn+2]
inactive: [1] | [3] | [4] | [6] | [7] | [8]

CC(C)(C)[C@@H](O)[C@@H](Cc1ccc(Cl)cc1)n1cncn1
inactive: [10] | [4] | [6] | [7] | [8]
active: [3] 39 µM

COC(=O)CSc1cc(N=c2sc(=O)n3n2CCCC3)c(F)cc1Cl
active: [7] 1.21 µM
inactive: [10] | [2] | [3] | [4] | [6] | [8] | [9]

CCCCOCCOCCOCc1cc2c(cc1CCC)OCO2
inactive: [2] | [3] | [4] | [5] | [6] | [7] | [8]

C[C@]12C[C@H](O)[C@H]3[C@@H](CCC4=CC(=O)CC[C@@]43C)[C@@H]1CC[C@@H]2C(=O)CO
inactive: [10] | [2] | [3] | [4] | [6] | [7] | [8]

CCC(C)OC(=O)N1CCCCC1CCO (configuration not stated)
inactive: [3] | [4] | [6] | [7] | [8]

CCOC(=O)C(C)Oc1ccc(Oc2cnc3cc(Cl)ccc3n2)cc1 (configuration not stated)
inactive: [2] | [3] | [4] | [6] | [7] | [8]

CN(C)C(=O)Nc1ccc(Cl)c(Cl)c1
inactive: [10] | [3] | [4] | [6] | [7] | [8]

O=C(Nc1ccc([N+](=O)[O-])cc1Cl)c1cc(Cl)ccc1O
active: [10] 0.589 µM | [4] 0.302 µM | [6] 0.34 µM | [7] 0.148 µM | [8] 0.148 µM

CCCOC(=O)c1ccc(C(=O)OCCC)nc1
inactive: [10] | [3] | [4] | [5] | [6] | [7] | [8]

OB(O)O
inactive: [1] | [3] | [4] | [6] | [7] | [8] | [9]

COc1nc(C)nc(NC(=O)NS(=O)(=O)c2ccccc2OCCCl)n1
inactive: [1] | [3] | [4] | [6] | [7] | [8] | [9]

COC(=O)c1ccc(I)cc1S(=O)(=O)NC(=O)Nc1nc(C)nc(OC)n1
inactive: [10] | [3] | [4] | [6] | [7] | [8]

COC(=O)c1cccc(C)c1S(=O)(=O)NC(=O)Nc1nc(OCC(F)(F)F)nc(N(C)C)n1
inactive: [10] | [2] | [3] | [4] | [6] | [7] | [8] | [9]

CCSC(=O)N(CC(C)C)CC(C)C
inactive: [3] | [4] | [6] | [7] | [8]

O=C(O)c1ccccc1
inactive: [1] | [3] | [4] | [6] | [7] | [8] | [9]

COC(=O)c1ccccc1C(=O)O
inactive: [10] | [2] | [3] | [4] | [6] | [7] | [8]

CCCCOC(=O)[C@@H](C)Oc1ccc(Oc2ccc(C(F)(F)F)cn2)cc1
active: [3] 39 µM
inactive: [4] | [5] | [6] | [7] | [8]

CCCCOC(=O)C(C)Oc1ccc(Oc2ccc(C(F)(F)F)cn2)cc1 (configuration not stated)
inactive: [1] | [3] | [4] | [6] | [7] | [8] | [9]
